Screens: PubChem BioAssay, National Center for Advancing Translational Sciences (NCATS)
GBA activity: alters purified human glucocerebrosidase activity; P04062; purified enzyme, resorufin glucoside fluorescence (screen aimed at inhibitors), 20 min; Potency, µM; hit rate 1.1% among 48,000; AID 360; in the data active = potency below about 15 µM; inconclusive = mostly about 16 µM to 33 µM;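 note: the screen sought inhibitors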
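Wild-type enzyme at 0.2 nM final in 50mM citric acid/KH2PO4, 10mM sodium taurocholate, 0.01% tween-20, pH 5.9, with resorufin beta-D-glucopyranoside at 30 uM final. Compounds titrated, 20 min at RT, red fluorescence read; AC50 from titration.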
ERK AVP block: blocks ERK signaling stimulated by vasopressin. Potency, µM (titrated, usually from 57.5 µM), without a hit: at the top dose activity, negative = inhibition, actives largely listed as inhibitors. hit rate 0.99% among 72,000. HEK293-V1b, vasopressin-stimulated pERK AlphaScreen. AID 995; note: % is set by controls: 0 for no effect and ±100 for the full control effect; nearly all actives have a fitted effect of over 55% in size
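HEK293 cells stably expressing V1b receptor, seeded overnight in 1% FBS, were treated with compounds for 30 min at 37C, then stimulated 5 min with 25 nM vasopressin; phospho-ERK read by AlphaScreen SureFire after lysis.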
Bst PK mod: pyruvate kinase (B. stearothermophilus) modulation; hit rate 1.2% among 51,000; Potency, µM; purified pyruvate kinase, luminescence ATP production; ribose 5-phosphate activator present at AC10; AID 361; in the data active = potency below about 11 µM; inconclusive = mostly about 12 µM to 25 µM;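 the screen sought inhibitors and activators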;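 note: scaled between full activation by ribose 5 phosphate and full inhibition by luteolin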
TSHR ag: agonists of human thyroid stimulating hormone receptor; hit rate 0.48% among 73,000; Potency, µM (doses to about 57.1 µM), without a hit: at the top dose activation, most hits filed as activators; P16473; HEK293-CNG-TSHR cells (CNG channel as cAMP sensor), membrane potential dye, cAMP; AID 926; active = well fitted activation curve with a large enough effect in the main read-out, with a control signal flat, not every such curve was filed as active; inconclusive = small, poorly fitted or top-dose-only effect, or a change in a side signal; inactive = no such curve, though single readings can be large or run the other way; % of control where 0% means no effect;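 note: the control signal comes from parental cells without the receptor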
Target sequence (P16473 whole entry, looked up): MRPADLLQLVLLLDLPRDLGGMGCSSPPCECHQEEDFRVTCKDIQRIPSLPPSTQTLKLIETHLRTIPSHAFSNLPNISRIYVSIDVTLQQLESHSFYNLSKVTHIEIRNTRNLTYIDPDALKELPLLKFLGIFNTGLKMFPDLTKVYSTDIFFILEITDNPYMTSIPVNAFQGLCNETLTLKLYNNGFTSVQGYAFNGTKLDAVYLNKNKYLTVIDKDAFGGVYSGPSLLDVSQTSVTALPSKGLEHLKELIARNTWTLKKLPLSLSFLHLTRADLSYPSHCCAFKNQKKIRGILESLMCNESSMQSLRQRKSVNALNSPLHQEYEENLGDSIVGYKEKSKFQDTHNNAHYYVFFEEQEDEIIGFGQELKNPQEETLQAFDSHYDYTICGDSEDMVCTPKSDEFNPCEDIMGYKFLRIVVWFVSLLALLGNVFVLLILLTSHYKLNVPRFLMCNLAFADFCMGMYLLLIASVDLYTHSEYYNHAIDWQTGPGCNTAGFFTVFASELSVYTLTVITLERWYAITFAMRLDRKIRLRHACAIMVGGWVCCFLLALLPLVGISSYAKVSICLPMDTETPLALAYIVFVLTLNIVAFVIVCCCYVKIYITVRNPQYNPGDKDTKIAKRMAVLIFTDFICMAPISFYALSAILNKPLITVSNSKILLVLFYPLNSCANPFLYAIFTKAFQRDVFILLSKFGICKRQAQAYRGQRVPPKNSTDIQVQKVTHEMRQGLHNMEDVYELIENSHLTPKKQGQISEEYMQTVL
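HEK 293 cells stably expressing TSHR and a cAMP-gated CNG channel; parental CNG-only cells as counterscreen. Cells preloaded 60 min with membrane potential dye plus 100 uM RO 20-1724, then compound 30 min; fluorescence read at 590 nm.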
Luciferase inh: inhibitors of firefly luciferase; AID 411; Potency, µM (series often up to 57.1 µM), inactives show top-dose activity change, negative = inhibition, usual class: inhibitors; purified firefly luciferase, luminescence, 8 min; P08659; hit rate 2.2% among 72,000; note: % is set by controls: 0 for no effect and ±100 for the full control effect; nearly all actives have a fitted effect of over 40% in size
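Titration-based qHTS; buffer 50 mM imidazole pH 7.2, 50 mM KCl, 7 mM MgCl2, 10 uM ATP, 0.01% Tween 20, 0.05% BSA; luciferase/luciferin detector mix added after compound; 8 min, ambient; luminescence.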
HEK293 cAMP ctrl: parental HEK293 cAMP activation (counter-screen) | parental HEK293 CNG cAMP sensor, membrane potential fluorescence | Potency, µM (series often up to 57.1 µM), for inactives: top-dose activation, most hits filed as activators | hit rate 2.5% among 73,000 | AID 938; note: % of control where 0% means no effect; nearly all actives have a fitted effect of over 55% in size
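Counterscreen for endogenous-receptor signalling: CNG-channel HEK 293 cells report cAMP rise by membrane depolarization. After 60 min dye equilibration with 100 uM RO 20-1724, compounds incubated 30 min before bottom-read fluorescence at 590 nm.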
* = called active by the depositor; i = inactive; ? = inconclusive; nt = not tested or not shown; [ ] = remark or other dose. An excerpt weighted towards active compounds, which were near 6.1% of everything screened. Unless noted, calls come from the whole dose curve; as a rule, active = well fitted curve in the direction sought with a large enough effect; inconclusive = small, poorly fitted or top-dose-only effect, or another doubt; inactive = no such curve, though single readings can be large; an effect the other way counts as inactive or inconclusive. Potency is the fitted concentration of half-maximal effect.

SMILES	GBA activity	ERK AVP block	Bst PK mod	TSHR ag	Luciferase inh	HEK293 cAMP ctrl
CCOC(=O)c1c(O)[nH]c(=O)c(CC)c1C	nt	-4%[11.5 µM]	nt	1%[11.4 µM]	0%[11.4 µM]	17%[11.4 µM]
COc1cc(OC)cc(-c2nc3cc(C)ccc3o2)c1	?	-19%	i	7%	16µM*	15%
O=C(C1CC1)N1CCc2cc(Br)cc(S(=O)(=O)NCC3COc4ccccc4O3)c21 (stereo not given)	>77	-5%	>57	?	1%	16µM*
Cc1cc(NC(=O)Nc2cccc(C(F)(F)F)c2)no1	nt	?	>57	-16%	-1%	9%
CCOc1ccc(-c2nnc(N)s2)cc1	nt	-7%	nt	-5%	16µM*	10%
COc1ccccc1-n1nc(C(=O)Nc2ccc3c(c2)OCO3)c2ccccc2c1=O	>77	-1%	>57	11%	-2%	25%
O=C(c1ccco1)N1CCN(c2ncnc3c2[nH]c2ccc(Br)cc23)CC1	>77	?	nt	-8%	-4%	-14%
C#CCOC(=O)[C@H](N)CC(N)=O	nt	13%[11.5 µM]	nt	-4%[11.4 µM]	0%[11.4 µM]	4%[11.4 µM]
CCSc1nnc(-c2cccc(S(=O)(=O)N(C)C)c2)n1-c1cc(OC)ccc1OC	>77	11%	>57	?	0%	5µM*
O=C1C2=CC[C@H]3C(=O)N(C[C@@H]4CCCO4)C(=O)[C@@H]3[C@@H]2[C@H](O)[C@@H]2O[C@H]12	nt	22%[11.5 µM]	nt	-5%[11.4 µM]	-2%[11.4 µM]	-2%[11.4 µM]
Cc1c(NC(=O)CN2c3cccc4cccc(c34)S2(=O)=O)c(=O)n(-c2ccccc2)n1C	>77	-17%	11*	?	-1%	?
COc1ccc(-c2cnnn2-c2ccc(NC(=O)c3ccco3)cc2)cc1OC	>77	16µM*	>57	?	0%	?
O=c1ccn([C@@H]2O[C@@H](COP(=O)(O)OP(=O)(O)O)[C@H](O)[C@@H]2O)c(=O)[nH]1	nt	-12%	nt	?	1%	?
Nc1nc(CN2CCN(Cc3ccc4c(c3)OCO4)CC2)nc(Nc2ccccc2)n1	14*	-12%	>57	2%	2%	30%
COc1ccc(CN(Cc2ccccn2)C(=O)CN2C(=O)COc3ccccc32)cc1	>77	-14%	>57	13%	-1%	28%
COCCN(C(=O)Cn1nnc2ccccc21)C(C(=O)NC1CCCC1)c1cc(OC)ccc1OC (stereo not given)	>77	-3%	>57	?	2%	25µM*
CCOC(=O)C1CCCN(Cc2ccc(O)c(OC)c2)C1 (stereo not given)	nt	-3%	nt	-1%[11.4 µM]	1%	-1%[11.4 µM]
CCN1CCN(Cc2ccccc2NC(=O)Nc2ccc(C)cc2)CC1	>77	-24%	>57	-2%	3%	0%
O=c1[nH]c2ccccc2c2nc3ccccn3c12	>77	-24%	4.3*	-2%	?	0%
Cc1cc(Cl)ccc1OC(C)C(=O)Nc1ccccc1N1CCOCC1 (stereo not given)	>77	17%	>57	?	-1%	25µM*
COC(=O)NC(/C(C(=O)OC)=C(\C)NCc1ccccc1)c1cccs1 (stereo not given)	nt	32%[11.5 µM]	nt	?	nt	?
C[C@@H]1CCCC(CC(=O)O)(CC(=O)O)C1	nt	1%[11.5 µM]	nt	1%[11.4 µM]	-1%[11.4 µM]	12%[11.4 µM]
CC(=O)NCc1nc2ccccc2n1Cc1ccccc1C	nt	nt	nt	2%	-4%	5%
COc1cccc(C(=O)Nc2c(F)c(F)c(F)c(F)c2F)c1	?	6%	>57	nt	3%	18%
CCCCNC(=O)c1cc(-c2ccc(OC)cc2)on1	>77	16%	>57	0%	-6%	18%
Cc1ccc(Cn2nnc3c(=O)n(Cc4cccc(C)c4)cnc32)cc1	>77	-1%	>57	?	1%	?
CC(C)OC(=O)c1cn(-c2ccccc2)nc1-c1ccco1	>77	-16%	>57	25µM*	-2%	18%
COc1ccc(NC(=O)C2CCCN(c3c4c(nc5ncnn35)CCC4)C2)cc1 (stereo not given)	>77	-14%	>57	3%	0%	4%
Cc1ccn2cc(C(=O)Nc3ccccc3N3CCOCC3)nc2c1	>77	-4%	nt	0%	?	25%
C[N+](C)(C)CC(=O)N/N=C\c1c(O)ccc2ccccc12	nt	12%[11.5 µM]	nt	-2%[11.4 µM]	3%[11.4 µM]	2%[11.4 µM]
